This note sets out measurements from PMC7862700, “An all-to-all approach to the identification of sequence-specific readers for epigenetic DNA modifications on cytosine”.

What all share (test): DAPPL (digital affinity profiling via proximity ligation, sequencing); 10 mM Tris-HCl pH 7.5, 50 mM NaCl, 1 mM DTT, 4% glycerol, room temperature, 30 min; GST-TFs on glutathione beads, 16-mer random dsDNA library, 0.1% formaldehyde crosslink after washing; high values mean tight binding
Settings in all cases: protein: recombinant; tags: N-terminal GST; dsDNA, one strand shown

One assay deals with T1, ETV2 (Homo sapiens, UniProt O00321 1-342).
T1 sequence: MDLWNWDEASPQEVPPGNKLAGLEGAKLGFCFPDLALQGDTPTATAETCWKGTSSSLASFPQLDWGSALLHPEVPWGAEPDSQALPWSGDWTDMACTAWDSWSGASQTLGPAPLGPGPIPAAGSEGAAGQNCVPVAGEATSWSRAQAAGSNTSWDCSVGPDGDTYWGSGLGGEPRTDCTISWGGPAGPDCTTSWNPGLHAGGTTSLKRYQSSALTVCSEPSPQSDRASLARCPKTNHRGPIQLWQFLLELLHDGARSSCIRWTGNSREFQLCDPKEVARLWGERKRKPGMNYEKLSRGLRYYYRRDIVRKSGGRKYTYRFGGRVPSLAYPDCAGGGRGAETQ
A digest of the protocol: (§1)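 Binding signal is given per hexamer as its read frequency for a factor divided by its frequency in the tag-only sample. GST-fused human transcription factors were expressed in yeast, captured on glutathione beads, barcoded with DNA and pooled with that sample, then incubated with 200 nmole of a 16-mer random double-stranded DNA library in Tris/NaCl/DTT/glycerol buffer for 30 min at room temperature. The pools were then washed, crosslinked, proximity-ligated, amplified by PCR and sequenced on an Illumina NextSeq500.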

The next assay concerns the target SPI1 (Homo sapiens, UniProt P17947 1-270). Put shortly: as §1
The target in another assay is SPIB (Homo sapiens, UniProt Q01892 1-262). Put shortly: as §1
Chain of SPIB (Q01892 whole entry): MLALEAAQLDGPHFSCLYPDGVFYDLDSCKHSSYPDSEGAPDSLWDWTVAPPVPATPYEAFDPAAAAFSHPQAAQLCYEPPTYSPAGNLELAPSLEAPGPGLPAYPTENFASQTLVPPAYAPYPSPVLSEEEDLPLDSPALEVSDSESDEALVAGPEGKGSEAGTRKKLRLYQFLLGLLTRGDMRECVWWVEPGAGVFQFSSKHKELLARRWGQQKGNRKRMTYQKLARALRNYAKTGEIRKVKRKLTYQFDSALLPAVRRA
The target in another assay is T2, ELK3 (Homo sapiens, UniProt P41970 1-407).
T2 sequence: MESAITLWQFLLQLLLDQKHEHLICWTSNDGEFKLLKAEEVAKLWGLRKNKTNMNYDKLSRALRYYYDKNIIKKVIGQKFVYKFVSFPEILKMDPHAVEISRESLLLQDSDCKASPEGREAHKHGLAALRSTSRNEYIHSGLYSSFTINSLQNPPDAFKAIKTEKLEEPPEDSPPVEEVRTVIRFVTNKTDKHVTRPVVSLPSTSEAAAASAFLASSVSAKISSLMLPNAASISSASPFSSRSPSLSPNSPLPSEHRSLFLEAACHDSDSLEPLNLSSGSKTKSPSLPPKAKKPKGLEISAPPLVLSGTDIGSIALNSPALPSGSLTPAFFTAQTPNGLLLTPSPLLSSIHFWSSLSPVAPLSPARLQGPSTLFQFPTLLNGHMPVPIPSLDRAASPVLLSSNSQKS
A digest of the protocol:
as §1

In another assay the target is T3, ELF3 (Homo sapiens, UniProt P78545 1-371).
T3 sequence: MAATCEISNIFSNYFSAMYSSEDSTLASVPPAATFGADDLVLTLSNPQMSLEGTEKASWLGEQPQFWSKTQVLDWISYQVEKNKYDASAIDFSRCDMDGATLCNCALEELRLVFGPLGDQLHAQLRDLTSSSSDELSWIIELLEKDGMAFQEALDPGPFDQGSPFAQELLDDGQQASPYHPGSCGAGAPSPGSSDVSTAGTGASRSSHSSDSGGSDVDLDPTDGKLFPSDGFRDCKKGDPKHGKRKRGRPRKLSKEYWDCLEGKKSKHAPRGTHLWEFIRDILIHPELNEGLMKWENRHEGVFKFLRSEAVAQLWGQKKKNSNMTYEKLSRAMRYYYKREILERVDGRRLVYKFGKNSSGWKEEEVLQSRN
A digest of the protocol:
as §1

The target in a further assay is CRX (Homo sapiens, UniProt O43186 1-299). A digest of the protocol:
as §1

In a further assay the target is ETV1 (Homo sapiens, UniProt P50549 1-477). Put shortly: as §1
Chain of ETV1 (P50549 whole entry): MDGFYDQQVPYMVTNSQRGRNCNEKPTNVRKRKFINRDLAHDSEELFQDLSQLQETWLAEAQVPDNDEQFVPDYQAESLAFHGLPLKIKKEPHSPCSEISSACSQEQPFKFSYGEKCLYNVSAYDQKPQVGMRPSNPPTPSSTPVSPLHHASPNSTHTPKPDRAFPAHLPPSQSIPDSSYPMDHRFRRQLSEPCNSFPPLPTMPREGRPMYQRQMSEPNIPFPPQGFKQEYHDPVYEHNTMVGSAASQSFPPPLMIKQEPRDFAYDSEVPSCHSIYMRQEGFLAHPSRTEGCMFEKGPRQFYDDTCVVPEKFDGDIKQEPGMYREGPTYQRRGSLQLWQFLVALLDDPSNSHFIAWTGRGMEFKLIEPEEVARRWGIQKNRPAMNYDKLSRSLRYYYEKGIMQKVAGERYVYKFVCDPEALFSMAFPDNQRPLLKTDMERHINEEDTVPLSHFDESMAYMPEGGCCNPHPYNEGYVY
Another assay concerns the target T4, ERF (Homo sapiens, UniProt P50548 1-548).
T4 sequence: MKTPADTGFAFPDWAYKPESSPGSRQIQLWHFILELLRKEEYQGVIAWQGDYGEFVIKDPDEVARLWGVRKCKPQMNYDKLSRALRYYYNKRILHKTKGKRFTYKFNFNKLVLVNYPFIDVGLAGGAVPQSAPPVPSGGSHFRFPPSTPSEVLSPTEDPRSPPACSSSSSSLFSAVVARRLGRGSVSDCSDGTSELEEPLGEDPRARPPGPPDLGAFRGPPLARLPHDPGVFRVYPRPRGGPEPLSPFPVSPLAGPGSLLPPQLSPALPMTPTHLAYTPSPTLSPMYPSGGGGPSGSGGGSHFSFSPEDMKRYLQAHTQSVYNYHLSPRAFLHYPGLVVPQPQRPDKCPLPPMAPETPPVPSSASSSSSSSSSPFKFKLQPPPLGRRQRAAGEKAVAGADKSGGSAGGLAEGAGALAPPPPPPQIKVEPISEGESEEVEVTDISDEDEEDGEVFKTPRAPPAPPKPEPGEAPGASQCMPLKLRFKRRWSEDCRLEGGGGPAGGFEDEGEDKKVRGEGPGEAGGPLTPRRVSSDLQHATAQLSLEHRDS
Put shortly: as §1

For a further assay, the target named is T5, ETV3L (Homo sapiens, UniProt Q6ZN32 1-361).
T5 sequence: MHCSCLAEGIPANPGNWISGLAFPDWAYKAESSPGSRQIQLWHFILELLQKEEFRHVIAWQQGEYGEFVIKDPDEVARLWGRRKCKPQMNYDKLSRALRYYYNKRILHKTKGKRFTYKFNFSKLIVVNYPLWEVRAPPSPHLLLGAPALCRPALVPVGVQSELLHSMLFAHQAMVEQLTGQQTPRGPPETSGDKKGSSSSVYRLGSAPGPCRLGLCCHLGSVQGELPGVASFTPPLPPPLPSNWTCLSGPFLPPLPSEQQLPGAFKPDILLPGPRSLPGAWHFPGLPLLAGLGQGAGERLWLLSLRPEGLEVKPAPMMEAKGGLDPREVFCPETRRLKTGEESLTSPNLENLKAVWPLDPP
Put shortly:
as §1

In another assay the target is T6, ETV7 (Homo sapiens, UniProt Q9Y603 1-341).
T6 sequence: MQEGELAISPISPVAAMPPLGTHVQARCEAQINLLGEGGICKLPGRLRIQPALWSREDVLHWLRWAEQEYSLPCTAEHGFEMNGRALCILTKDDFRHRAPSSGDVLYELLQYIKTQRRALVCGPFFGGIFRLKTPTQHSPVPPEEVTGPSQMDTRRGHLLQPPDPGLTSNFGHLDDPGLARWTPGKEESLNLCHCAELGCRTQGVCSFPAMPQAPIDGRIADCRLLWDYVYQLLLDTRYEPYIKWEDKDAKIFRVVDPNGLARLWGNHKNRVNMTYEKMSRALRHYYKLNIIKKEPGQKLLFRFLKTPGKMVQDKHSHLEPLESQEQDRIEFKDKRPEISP
Put shortly:
as §1

In the next assay the target is ETV6 (Homo sapiens, UniProt P41212 1-452). Put shortly: as §1
Chain of ETV6 (P41212 whole entry): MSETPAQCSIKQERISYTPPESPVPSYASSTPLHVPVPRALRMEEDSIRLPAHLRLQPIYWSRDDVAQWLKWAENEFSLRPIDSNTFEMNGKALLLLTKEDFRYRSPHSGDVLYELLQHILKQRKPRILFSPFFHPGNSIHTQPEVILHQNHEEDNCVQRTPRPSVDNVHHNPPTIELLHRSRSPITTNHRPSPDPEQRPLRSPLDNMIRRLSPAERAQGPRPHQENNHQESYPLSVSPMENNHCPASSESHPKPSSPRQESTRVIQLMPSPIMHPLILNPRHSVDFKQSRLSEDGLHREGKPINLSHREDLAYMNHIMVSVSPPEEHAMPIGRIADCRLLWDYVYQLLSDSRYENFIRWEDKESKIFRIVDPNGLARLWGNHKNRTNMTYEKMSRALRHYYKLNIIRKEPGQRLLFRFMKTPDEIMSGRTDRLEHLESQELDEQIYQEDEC
The target in a further assay is T7, FEV (Homo sapiens, UniProt Q99581 1-238).
T7 sequence: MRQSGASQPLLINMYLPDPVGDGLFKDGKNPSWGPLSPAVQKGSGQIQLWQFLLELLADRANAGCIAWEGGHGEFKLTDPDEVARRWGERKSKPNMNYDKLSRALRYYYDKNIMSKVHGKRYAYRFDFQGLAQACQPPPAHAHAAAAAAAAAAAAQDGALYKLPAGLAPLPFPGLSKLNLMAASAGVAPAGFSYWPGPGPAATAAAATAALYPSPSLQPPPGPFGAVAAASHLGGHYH
Put shortly:
as §1

The target of another assay is T8, GABPA (Homo sapiens, UniProt Q06546 1-454).
T8 sequence: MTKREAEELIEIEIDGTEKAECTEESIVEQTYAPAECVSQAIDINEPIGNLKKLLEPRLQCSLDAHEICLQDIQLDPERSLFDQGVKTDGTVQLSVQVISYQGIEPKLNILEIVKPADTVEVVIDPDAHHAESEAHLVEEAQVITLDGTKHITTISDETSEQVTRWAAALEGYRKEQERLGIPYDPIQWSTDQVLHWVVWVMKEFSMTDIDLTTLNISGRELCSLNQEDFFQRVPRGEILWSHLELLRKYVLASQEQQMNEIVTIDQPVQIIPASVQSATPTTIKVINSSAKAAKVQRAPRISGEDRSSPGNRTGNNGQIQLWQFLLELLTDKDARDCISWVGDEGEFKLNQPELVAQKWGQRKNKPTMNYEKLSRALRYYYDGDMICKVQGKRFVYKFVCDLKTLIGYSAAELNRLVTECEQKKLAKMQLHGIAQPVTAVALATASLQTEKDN
Put shortly:
as §1

Chain of CRX (O43186 whole entry): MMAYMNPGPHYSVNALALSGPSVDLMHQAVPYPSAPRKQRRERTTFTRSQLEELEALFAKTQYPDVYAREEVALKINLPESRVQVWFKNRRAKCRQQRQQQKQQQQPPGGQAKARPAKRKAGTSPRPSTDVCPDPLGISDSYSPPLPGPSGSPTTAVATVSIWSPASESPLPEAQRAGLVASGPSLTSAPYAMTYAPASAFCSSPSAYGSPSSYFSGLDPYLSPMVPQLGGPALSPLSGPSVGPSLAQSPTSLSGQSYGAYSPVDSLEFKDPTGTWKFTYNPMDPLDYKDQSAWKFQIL

For GCGACG, the binding signal in the assay with ETV2 was 1.15 fold enrichment (6-mer frequency, TF over GST control).
Consider AGCAAG, for which the binding signal with ETV2 is 1.02 fold enrichment (6-mer frequency, TF over GST control).
Turning to TCGTCG, in the assay with ETV2, the binding signal is 1.05 fold enrichment (6-mer frequency, TF over GST control).
Same read-out and setting: next, GACCCA: 1.09 fold enrichment (6-mer frequency, TF over GST control); GCAAAG: 1.12 fold enrichment (6-mer frequency, TF over GST control).
As for AGTTTA, the binding signal was 1.01 fold enrichment (6-mer frequency, TF over GST control) with SPI1; 1.04 fold enrichment (6-mer frequency, TF over GST control) in the assay with SPIB; 1.03 fold enrichment (6-mer frequency, TF over GST control) in the assay with ELK3; 1.11 fold enrichment (6-mer frequency, TF over GST control) with ELF3; 1.08 fold enrichment (6-mer frequency, TF over GST control) in the assay with CRX; 1.04 fold enrichment (6-mer frequency, TF over GST control) with ETV1. The binding signal with ERF is 1.01 fold enrichment (6-mer frequency, TF over GST control); with ETV3L, 1.09 fold enrichment (6-mer frequency, TF over GST control); with ETV7 it was 1.02 fold enrichment (6-mer frequency, TF over GST control); in the assay with ETV6 it was 1.12 fold enrichment (6-mer frequency, TF over GST control).
GTATCG: the binding signal with ETV2 is 1.09 fold enrichment (6-mer frequency, TF over GST control); with ELF3, 1.13 fold enrichment (6-mer frequency, TF over GST control).
As for TAGTCA, the binding signal in the assay with ELF3 is 1.07 fold enrichment (6-mer frequency, TF over GST control).
GATAAC: the binding signal with ETV2 is 1.08 fold enrichment (6-mer frequency, TF over GST control); with CRX, 1.13 fold enrichment (6-mer frequency, TF over GST control).
Consider CTGGGA, for which the binding signal with ETV2 is 1.01 fold enrichment (6-mer frequency, TF over GST control).
In the case of GACCGA, the binding signal with ETV2 is 1.04 fold enrichment (6-mer frequency, TF over GST control).
Turning to AGCCCA, the binding signal with FEV was 1.01 fold enrichment (6-mer frequency, TF over GST control); in the assay with ETV2, 1.04 fold enrichment (6-mer frequency, TF over GST control); in the assay with ELF3 it was 1.04 fold enrichment (6-mer frequency, TF over GST control); with CRX it was 1.05 fold enrichment (6-mer frequency, TF over GST control).
Turning to GAAAGC, the binding signal with ELF3 was 1.06 fold enrichment (6-mer frequency, TF over GST control).
Turning to AGGCCT, the binding signal is 1.08 fold enrichment (6-mer frequency, TF over GST control) in the assay with GABPA; 1.01 fold enrichment (6-mer frequency, TF over GST control) in the assay with ELK3; 1.01 fold enrichment (6-mer frequency, TF over GST control) in the assay with ETV2; 1.07 fold enrichment (6-mer frequency, TF over GST control) with CRX; 1.01 fold enrichment (6-mer frequency, TF over GST control) with ETV7.
